# High-throughput results deposited in PubChem by National Center for Advancing Translational Sciences (NCATS).
# DT40 TDP1 no CPT: qHTS for Inhibitors of human tyrosyl-DNA phosphodiesterase 1 (TDP1): qHTS in cells in absence of CPT; DT40 Tdp1-/- hTDP1 cells, no CPT, ATP luminescence, 48 h; Potency, µM (doses to about 46.2 µM), for inactives: at the top dose activity change, negative = growth inhibition, hits mostly inhibitors; 15% of 420,000 active; AID 686978, 2013; also: potency is read from the fitted curve at half-maximal effect; nearly all actives have a fitted effect of over 55% in size
#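 DT40 Tdp1-/-;hTDP1 cells, no CPT (DMSO vehicle only), 400 cells/well; compounds pin-transferred; ≥48 hr, 37 °C; CellTiter-Glo 30 min RT dark, luminescence read.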
# DT40 TDP1 CPT: qHTS for Inhibitors of human tyrosyl-DNA phosphodiesterase 1 (TDP1): qHTS in cells in presence of CPT | chicken DT40 Tdp1-/-;hTDP1 cells + 20 nM CPT, ATP luminescence, 48 h | Potency, µM (top dose mostly 46.2 µM), inactives show at the highest dose activity change, negative = growth inhibition, actives largely listed as inhibitors | 12% of 420,000 active | AID 686979, 2013; also: potency is read from the fitted curve at half-maximal effect; nearly all actives have a fitted effect of over 55% in size
#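 Cell growth measured by CellTiter-Glo luminescence after a minimum 48 h, 37 C compound exposure with 20 nM CPT in Tdp1-knockout DT40 cells stably expressing hTDP1, seeded 400/well; qHTS titration format.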
# IL1B secr inh: qHTS for Inhibitors of Inflammasome Signaling: IL-1-beta AlphaLISA Primary Screen | activity change, % at 57.5 µM | 4.7% of 360,000 active | THP-1 LPS/ATP IL-1B secretion, AlphaLISA, 16 h; stronger effect = lower value; in the data active = activity change below about -50%; inconclusive = mostly about -30% to -49%
#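 Secreted IL-1B measured by AlphaLISA bead assay after 16 h compound exposure of THP-1 cells; compounds (final up to 57.5 uM) added 1 h before LPS (250 ng/mL) and ATP (1.25 mM) stimulation; lower signal means less secretion.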
# HT1080 IDH1KD tx: qHTS for induction of synthetic lethality in tumor cells producing 2HG: qHTS for the HT-1080-IDH1KD cell line | HT-1080 IDH1 knockdown viability, ATP luminescence, 48 h | Potency, µM (doses to about 46.1 µM), for inactives: top-dose activity, negative = toxicity, hits mostly cytotoxic | 2% of 360,000 active | AID 686971, 2013;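 also: potency is read from the fitted curve at half-maximal effect; 0% = DMSO wells and -100% = cell-free medium wells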
#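 Using the IDH1-knockdown HT-1080 line run in the same batch and compound series as the NT line, viability after 48 h at 37 °C was determined by CellTiter-Glo luminescence and expressed as % activity.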
# HT1080NT lethal: qHTS for induction of synthetic lethality in tumor cells producing 2HG: qHTS for the HT-1080-NT fibrosarcoma cell line. HT-1080-NT fibrosarcoma viability, CellTiter-Glo ATP luminescence, 48 h. Potency, µM (top dose mostly 46.1 µM), for inactives: top-dose activity, negative = less viability, actives largely listed as cytotoxic. 1.6% of 360,000 active;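 also: NT is the 2HG producing partner of a matched IDH1 knockdown line; potency is read from the fitted curve at half-maximal effect; 0% = DMSO-treated cells and -100% = media-only wells without cells; nearly all actives have a fitted effect of over 55% in size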
#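 HT-1080-NT; 750 cells/well; 5% FBS RPMI; 48 h compound, 37 degrees C; CellTiter-Glo luminescence; curve fitting and curve-class assignment.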
# Active calls of the source: *; ? = inconclusive; . = no result shown; [ ] = dose if it differs, or a comment. Only some compounds are listed: those with a hit (about 19% of all), similar ones and a draw of the others. Unless noted, calls follow the shape of the dose curve; as a rule, active = well fitted curve in the direction sought with a large enough effect; inconclusive = small, poorly fitted or top-dose-only effect, or another doubt; inactive = no such curve, though single readings can be large; an effect the other way counts as inactive or inconclusive. Unless noted, % is scaled to controls: 0 for no effect and ±100 for the full control effect.
SMILES,DT40 TDP1 no CPT,DT40 TDP1 CPT,IL1B secr inh,HT1080 IDH1KD tx,HT1080NT lethal
COc1ccc(CNCC(=O)Nc2cc(C)nn2-c2nc(C)cc(C)n2)cc1OC,8.2µM*,9.2µM*,-4.0,-8.5%,-3.8%
O=C(CSc1nc(-c2ccccc2)c2ccccc2n1)Nc1ccc(F)cc1,-1.7%,-23.1%,.,.,.
CCn1c(/C=C/c2cccc([N+](=O)[O-])c2)nc2ccccc2c1=O,?,?,-24.1,9.1%,14.1%
Cc1cc(N/N=C/c2ccc3c(c2)OCO3)nc2ccccc12,25.9µM*,?,-22.3,-17.1%,-10.6%
COc1ccc(-c2noc(CSc3nc4sc(C)c(C)c4c(=O)n3-c3ccccc3)n2)cc1OC,?,?,23.9,-13.0%,13.4%
CCOc1ccc(CNC(=O)C2CCN(S(=O)(=O)c3cn(C)cn3)CC2)cc1OC,-19.5%,-15.0%,.,.,.
CCCC1(CCC)NC(=O)N(CC(=O)c2cc(C)n(-c3ccc4c(c3)OCO4)c2C)C1=O,20.6µM*,?,-11.7,-9.9%,-8.1%
CC(C)N1CCN(C2CSCCSC2)CC1CCO (stereo unspecified),0.3%,-7.6%,-6.3,5.9%,6.4%
CN(C)/C=N/NC(=O)c1ccccc1,18.9%,-3.8%,11.6,?,2.3%
Cc1ccc(CNC(=O)C(=O)Nc2c3c(nn2-c2ccc(F)cc2)CSC3)cc1,5.17µM*,?,.,.,.
CCOC(=O)c1c(C)[nH]c(C(=O)Nc2cc(OCC)c(N3CCOCC3)cc2OCC)c1C,?,?,1.4,-0.1%,-3.0%
Cc1cc(C)cc(NC(=S)N2CCN(c3ncc(C(F)(F)F)cc3Cl)CC2)c1,?,?,7.3,15.7%,11.7%
O=S(=O)(c1ccccc1)N1CCN(Cc2nnc(-c3ccccc3)o2)CC1,?,-20.4%,-1.6,9.4%,3.9%
COc1ccccc1CNC(=O)c1ccc(OCc2c(C)noc2C)c(OC)c1,-20.1%,3.9%,-11.6,11.4%,15.5%
CCOC(=O)c1sc(NC(=O)c2cc(-c3ccc(C)cc3)nc3ccccc23)c(C#N)c1C,16.4µM*,20.6µM*,-4.7,?,16.4µM*
Cc1nc(-c2ccc(NC(=O)C3CCCCC3)cc2)cs1,20.6µM*,-22.4%,-14.4,-11.4%,-8.4%
CN(C)c1nc(SCCOC(=O)c2ccccc2)nc(N(C)C)n1,-0.3%,-22.6%,13.5,6.8%,2.8%
O=C(Nc1ccccc1F)c1ccc2c(c1)CCN2S(=O)(=O)c1ccccc1,-28.1%,?,-68.6*,-8.1%,-1.7%
COc1ccc(C2c3c(n(C)c4ccccc34)C(=O)N2CC(=O)Nc2ccccc2Cl)cc1 (stereo unspecified),25.9µM*,?,.,.,.
Cc1ccccc1NC(=O)CSc1n[nH]c(-c2ccccn2)n1,?,18.4µM*,152.4,?,?
CCOc1ccc(CNC(=O)CN2C(=O)CSc3c2c(C)nn3-c2ccccc2)cc1,-14.4%,-0.8%,.,.,.
O=Cc1sc([O-])nc1-[n+]1ccc2ccccc2c1,-13.4%,0.5%,8.3,3.3%,0.4%
Cc1ccc(CN2CCN(Cc3cnn(-c4ccc(Cl)cc4)c3)CC2CCO)o1 (stereo unspecified),?,?,-56.9*,-3.0%,-24.3%
COc1ccc(NC(=O)c2c(C)oc3ccc(O)c(CN4CCCCCC4)c23)cc1Cl,?,25.9µM*,.,.,.
COC(=O)c1ccc(NC(=O)COC(=O)C2=NN(c3ccccc3)C(=O)CC2)cc1,4.6%,6.1%,34.6,6.4%,-1.1%
SMILES,DT40 TDP1 no CPT,DT40 TDP1 CPT,IL1B secr inh,HT1080 IDH1KD tx,HT1080NT lethal
N#Cc1ccc(C(=O)Nc2ccc3c(c2)N(C2CCCC2)C(=O)c2ccccc2S3)cc1,18.4µM*,23.1µM*,.,.,.
CCCc1cc(=O)n2[nH]c(C)cc2n1,?,-17.1%,3.7,0.9%,12.0%
O=C(CCl)N(c1ccccc1)C1CCS(=O)(=O)C1 (stereo unspecified),8.2µM*,8.2µM*,-88.8*,18.4µM*,?
CCOC(=O)C1=C(C)NC2=C(C(=O)C(C(=O)OCC)C(c3ccco3)C2)C1c1ccccn1 (stereo unspecified),?,-27.6%,4.5,11.5%,1.4%
COc1ccc(OC)c(NC(=O)c2cccn2-c2nnc(N3CCCCC3)s2)c1,?,20.6µM*,.,.,.
COc1ccc(N(C(=O)c2snc(C(N)=O)c2N)C(C(=O)NCc2ccc(F)cc2)c2ccc(O)cc2)cc1 (stereo unspecified),?,?,-88.0*,?,-26.3%
COc1cc(C(=O)NCCc2c[nH]c3ccccc23)ccc1OCc1c(C)noc1C,18.4µM*,?,-77.3*,-11.4%,-17.7%
COc1cccc(-c2cc(NCc3ccc(OC)cc3OC)ncn2)c1,13µM*,10.3µM*,.,.,.
Cc1cccc(-n2cc(-c3ccccc3)c3c(=O)[nH]cnc32)c1,-24.7%,0.3%,-87.7*,-14.1%,-7.9%
COc1ccc(-n2c(NN)nc3sc4c(c3c2=O)CCCC4)cc1,?,-3.4%,-14.6,?,?
CC(C)N1CCC(N2CCN(C/C=C/c3ccccc3)CC2CCO)CC1 (stereo unspecified),?,?,-17.0,-13.8%,-7.6%
CC(C)(C)[C@@H]1COC(=O)[C@@H](NC(=O)OCC2c3ccccc3-c3ccccc32)C/C=C\C[C@@H](CC(=O)NCCO)C(=O)N1,11.6µM*,18.4µM*,30.3,-2.1%,6.5%
COc1ccccc1C(=O)COC(=O)Cn1c(C)csc1=O,?,-18.1%,1.8,13.5%,15.5%
CCOC(=O)[C@]12CCCC=C1N(Cc1ccc3c(c1)OCO3)C(=O)[C@H](CC(=O)NCc1ccc(C)o1)C2,?,?,-13.6,0.4%,-14.8%
CCOC(=O)c1sc(=NC(=O)/C=C/c2ccccc2)n(C)c1C,12.3%,-11.7%,47.3,12.1%,12.5%
N#Cc1ccc(C(C(=O)NC2CCCCC2)n2c(=O)c(-c3ccco3)nc3ccccc32)cc1 (stereo unspecified),16.4µM*,14.6µM*,?,-3.4%,-8.4%
COc1ccc(Cl)cc1NC(=O)C1CCCN(c2cc(C)nc3ncnn23)C1 (stereo unspecified),?,?,10.7,-13.2%,3.2%[9.24 µM]
